Laboratory results as given in PubChem BioAssay (NCATS).
Results filed as inconclusive are left out. Activity calls are given as the source filed them. Unless noted, calls come from the whole dose curve.

Experiments:
[1] = Cell Viability - BJ (AID 421); details: BJ fibroblast viability, qHTS;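 note: potency is the fitted concentration of half-maximal effect; cells exposed to compound for 40 hours at 37 °C before readout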
Method in brief: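 Cytotoxicity as drop in intracellular ATP (CellTiter-Glo, 20 min RT) after 40 hr compound exposure of BJ fibroblasts at 37 °C. Titrations scaled between DMSO and 100 uM tamoxifen, Hill-fitted for AC50.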

[2] = Cell Viability - Jurkat (AID 426;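 active = dose-dependent loss of cell ATP signal giving a full or clear fitted curve, ranked by lower potency value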;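 note: potency is the fitted concentration of half-maximal effect; cells exposed to compound for 40 hours at 37 °C before ATP read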); details: qHTS
Method in brief: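 Luminescent ATP read-out (CellTiter-Glo, 20 min at room temperature) after 40 hr compound exposure at 37 °C of Jurkat E6-1 cells, 5000/well. Decreased ATP taken as cytotoxicity; AC50 from standard Hill equation.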

[3] = Cell Viability - Hek293 (AID 427;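 active = compounds whose dose-response curve shows a full or clear partial loss of cell viability, called from curve shape rather than a numeric limit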;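 note: potency is the fitted concentration of half-maximal effect; cells exposed to compound for 40 hours at 37 °C before reading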); details: qHTS
Method in brief: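 Luminescent ATP content (CellTiter-Glo, 20 min at room temperature) was measured after a 40 hr, 37 °C compound exposure of HEK293 cells. AC50 values came from Hill-equation fits of qHTS concentration-response data normalized to DMSO and 100 uM tamoxifen.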

[4] = Cell Viability - HepG2 (AID 433); details: qHTS;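 note: potency is the fitted concentration of half-maximal effect; cells exposed to compound for 40 hours; potency for ATP loss meaning cytotoxicity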
Method in brief: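 HepG2 cells, 1500 per well, treated 40 hr at 37 °C in complete medium; viability from intracellular ATP by CellTiter-Glo luminescence. Normalized to DMSO and 100 uM tamoxifen; AC50 from Hill fit of qHTS concentration-response.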

[5] = Cell Viability - MRC5 (AID 434); details: MRC5 lung fibroblast viability, qHTS;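 note: potency is the fitted concentration of half-maximal effect; cells exposed to compound for 40 hours at 37 °C; potency reflects cytotoxicity seen as loss of intracellular ATP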
Method in brief: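 AC50 values come from Hill-equation fits of intracellular ATP loss, measured by CellTiter-Glo luminescence. Normal lung fibroblasts (MRC5) had 40 hr compound treatment at 37 C, normalized between DMSO and 100 uM tamoxifen.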

[6] = Cell Viability - SK-N-SH (AID 435); details: SK-N-SH neuroblastoma cell viability qHTS;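 note: potency is the fitted concentration of half-maximal effect; compound exposure lasted 40 h at 37 °C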
Method in brief: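 SK-N-SH neuroblastoma cells (1500/well) treated 40 h at 37 °C in complete medium; viability read as cellular ATP by CellTiter-Glo luminescence. Normalized to DMSO and 100 uM tamoxifen; AC50 from Hill fits of qHTS concentration-response.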

[7] = molecular target: Mitogen-activated protein kinase 10 (Mus musculus) (UniProt Q61831); test: JNK3 AlphaScreen Assay (AID 530; active = well fitted curve in either direction with a large enough effect, not every such curve was filed as active;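 note: kinase came from lysate of stimulated human HepG2 cells; signal reports phosphorylation of biotinylated GST-cJun 1-79 at Ser73 with 10 µM ATP; % is set by controls: 0 for no effect and ±100 for the full control effect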); details: JNK3 lysate, c-Jun phosphorylation; series mostly up to 57.1 µM
Method in brief: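 Kinase buffer: 20 mM Tris-HCl pH 7.6, 10 mM MgCl2, 1 mM DTT, 0.1 mM Na3VO4, 0.01% Tween-20; ATP 10 uM. Substrate biotin-GST-cJun(1-79), enzyme from activated HepG2 lysates. Detection by Ser73 phospho-antibody AlphaScreen.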

[8] = Cell Viability - N2a (AID 540; active = well fitted curve in the direction sought with a large enough effect; an effect the other way counts as inactive or inconclusive;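 note: cells exposed to compound for 40 h at 37 °C; plate controls were DMSO alone for no effect and tamoxifen control for full effect; nearly all actives have a fitted effect of over 45% in size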); details: N2a mouse neuroblastoma cell viability; activity change, negative = cytotoxicity: at 92.2 µM (top of the series)
Method in brief: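 N2a mouse neuroblastoma, 1500 cells/well, 5 hr settle; compound 40 hr, 37 °C; CellTiter-Glo 20 min RT; luminescence; Hill-fit AC50.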

[9] = Cell Viability - NIH 3T3 (AID 541; active = well fitted curve in the direction sought with a large enough effect; an effect the other way counts as inactive or inconclusive;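 note: cells exposed to compound for 40 hours; plate controls were DMSO alone for no effect and tamoxifen positive control for full effect; nearly all actives have a fitted effect of over 25% in size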); details: NIH 3T3 cell viability, qHTS; activity change, negative = cytotoxicity: at 92.2 µM (top of the series)
Method in brief: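 qHTS format; 40 hr compound exposure, 37 °C; CellTiter-Glo luminescence (cellular ATP) read-out after 20 min at RT. Decrease in ATP = cytotoxicity; AC50 from standard Hill fit.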

[10] = Cell Viability - HUV-EC-C (AID 542; active = well fitted curve in the direction sought with a large enough effect; an effect the other way counts as inactive or inconclusive;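 note: cells exposed to compound for 40 hours; % is set by controls: 0 for no effect and ±100 for the full control effect; nearly all actives have a fitted effect of over 35% in size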); details: HUV-EC-C endothelial cell viability, qHTS; series mostly up to 92.2 µM
Method in brief: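 Luminescent ATP read-out (CellTiter-Glo, 20 min room temperature) after 40 hr compound treatment of HUV-EC-C cells at 37 °C. Concentration-response data fitted with the standard Hill equation to give AC50; tamoxifen and doxorubicin served as positive controls.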

Fc1ccccc1
inactive: Potency [1] > 92 µM | Potency [2] > 92 µM | Potency [3] > 92 µM | Potency [4] > 92 µM | Potency [5] > 92 µM | Potency [6] > 92 µM | outcome [7] | activity change, negative = cytotoxicity [8] 2.48% | Potency [9]

O=[N+]([O-])c1cccc(C(F)(F)F)c1
inactive: Potency [1] > 92 µM | Potency [2] > 92 µM | Potency [3] > 92 µM | Potency [4] > 92 µM | Potency [5] > 92 µM | Potency [6] > 92 µM | outcome [7] | activity change, negative = cytotoxicity [8] 4.54% | Potency [9]

Nc1nc(-c2ccccc2)cs1
inactive: Potency [1] > 92 µM | Potency [2] > 92 µM | Potency [3] > 92 µM | Potency [4] > 92 µM | Potency [5] > 92 µM | Potency [6] > 92 µM | outcome [7] | activity change, negative = cytotoxicity [8] -4.72% | Potency [9]

CC(=O)OCCC(C)C
inactive: Potency [1] > 92 µM | Potency [2] > 92 µM | Potency [3] > 92 µM | Potency [4] > 92 µM | Potency [5] > 92 µM | Potency [6] > 92 µM | outcome [7] | activity change, negative = cytotoxicity [8] -1.72% | Potency [9]

C/C=C(/C)C#N
inactive: Potency [1] > 92 µM | Potency [2] > 92 µM | Potency [3] > 92 µM | Potency [4] > 92 µM | Potency [5] > 92 µM | Potency [6] > 92 µM | outcome [7] | activity change, negative = cytotoxicity [8] -3.64% | Potency [9]

CC1CCC2CC1C2(C)C (stereo not given)
inactive: Potency [1] > 92 µM | Potency [2] > 92 µM | Potency [3] > 92 µM | Potency [4] > 92 µM | Potency [5] > 92 µM | Potency [6] > 92 µM | outcome [7] | activity change, negative = cytotoxicity [8] -4.47% | Potency [9] | Potency [10]

CCCCC(CC)COC(=O)CCCCC(=O)OCC(CC)CCCC (stereo not given)
inactive: Potency [1] > 92 µM | Potency [2] > 92 µM | Potency [3] > 92 µM | Potency [4] > 92 µM | Potency [5] > 92 µM | Potency [6] > 92 µM | outcome [7] | activity change, negative = cytotoxicity [8] 3.75% | Potency [9] | Potency [10]

Cc1cccc(Br)c1
inactive: Potency [1] > 92 µM | Potency [2] > 92 µM | Potency [3] > 92 µM | Potency [4] > 92 µM | Potency [5] > 92 µM | Potency [6] > 92 µM | outcome [7] | activity change, negative = cytotoxicity [8] -13.7% | Potency [9] | Potency [10]

CNC(=O)N(c1ccccc1)c1ccccc1
inactive: Potency [1] > 92 µM | Potency [2] > 92 µM | Potency [3] > 92 µM | Potency [4] > 92 µM | Potency [5] > 92 µM | Potency [6] > 92 µM | outcome [7] | activity change, negative = cytotoxicity [8] -1.02% | Potency [9] | Potency [10]

O=C1OC(=O)c2c(Cl)c(Cl)c(Cl)c(Cl)c21
inactive: Potency [1] > 92 µM | Potency [2] > 92 µM | Potency [3] > 92 µM | Potency [4] > 92 µM | Potency [5] > 92 µM | Potency [6] > 92 µM | outcome [7] | activity change, negative = cytotoxicity [8] 4.39% | Potency [9] | Potency [10]

CC/C(C)=N/O
inactive: Potency [1] > 92 µM | Potency [2] > 92 µM | Potency [3] > 92 µM | Potency [4] > 92 µM | Potency [5] > 92 µM | Potency [6] > 92 µM | outcome [7] | activity change, negative = cytotoxicity [8] 3.53% | Potency [9] | Potency [10]

ICCc1ccccc1
inactive: Potency [1] > 92 µM | Potency [2] > 92 µM | Potency [3] > 92 µM | Potency [4] > 92 µM | Potency [5] > 92 µM | Potency [6] > 92 µM | outcome [7] | activity change, negative = cytotoxicity [8] 0.359% | Potency [9] | Potency [10]

Cc1ccc2ccccc2c1[N+](=O)[O-]
inactive: Potency [1] > 92 µM | Potency [2] > 92 µM | Potency [3] > 92 µM | Potency [4] > 92 µM | Potency [5] > 92 µM | Potency [6] > 92 µM | outcome [7] | activity change, negative = cytotoxicity [8] -10.2% | Potency [9] | Potency [10]

Cc1ccccc1C#N
inactive: Potency [1] > 92 µM | Potency [2] > 92 µM | Potency [3] > 92 µM | Potency [4] > 92 µM | Potency [5] > 92 µM | Potency [6] > 92 µM | outcome [7] | activity change, negative = cytotoxicity [8] -9.75% | Potency [9] | Potency [10]

C1CCCC1
inactive: Potency [1] > 92 µM | Potency [2] > 92 µM | Potency [3] > 92 µM | Potency [4] > 92 µM | Potency [5] > 92 µM | Potency [6] > 92 µM | outcome [7] | activity change, negative = cytotoxicity [8] 7.78% | Potency [9] | Potency [10]

NC(N)=S
inactive: Potency [1] > 92 µM | Potency [2] > 92 µM | Potency [3] > 92 µM | Potency [4] > 92 µM | Potency [5] > 92 µM | Potency [6] > 92 µM | outcome [7] | activity change, negative = cytotoxicity [8] 7.78% | Potency [9] | Potency [10]

O=C(O)c1ccc(Cl)c(Cl)c1
inactive: Potency [1] > 92 µM | Potency [2] > 92 µM | Potency [3] > 92 µM | Potency [4] > 92 µM | Potency [5] > 92 µM | Potency [6] > 92 µM | outcome [7] | activity change, negative = cytotoxicity [8] 1.1% | Potency [9] | Potency [10]
